About 83,000 compounds went through this panel and 20% of them were active in at least one assay; those are over-represented in the sample as a whole.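 The endpoint reported here, percent growth, reads 100 for growth as untreated, 0 for no net growth and -100 for all cells dead.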 A number with no mark means an inactive call. Active and inactive are the calls of the source. How the source made its calls: active means growth percent below 10; inactive means the rest.

Common to all, as to assay: NCI-60 one-dose screen, 48 h (100 = growth as untreated, 0 = no growth, -100 = all killed)
What all share (conditions): 10 µM unless noted

Test [1] deals with SR leukemia.
The subject of test [2] is RPMI-8226 leukemia.
Test [3] deals with OVCAR-8 ovarian.
The test system of test [4] is OVCAR-5 ovarian.
Test [5] relates to OVCAR-4 ovarian.
Test [6] has as its system SK-OV-3 ovarian.
Test [7] has as its system IGROV1 ovarian.
The test system of test [8] is OVCAR-3 ovarian.
Test [9] deals with HS 578T breast.
Test [10] has as its system NCI/ADR-RES ovarian.
Test [11] has as its system T-47D breast.
Test [12] relates to BT-549 breast.
The test system of test [13] is MDA-MB-435 melanoma.
Test [14] deals with SW-620 colon.
Test [15] relates to MCF7 breast.
For test [16], the system named is HCT-116 colon.
The subject of test [17] is HCC-2998 colon.
The subject of test [18] is KM12 colon.

For `Cc1c(O)c(N=Nc2ccc(C(=O)O)c(O)c2)c2ccccc2c1O`, the growth in [1] is 85.8%; in [2], 106%; in [3] it was 96.9%; in test [4], 25.5%; in test [5], 107%; in test [6] it was 95.5%. Moreover, the growth in [7] is -25.9% (active); in test [8], 108%; in test [9] it was 94.7%; in test [10], 110%; in [11], 112%; in test [12] it was 89.3%. The growth in test [13] is 106%; in test [14] it was 84.8%; in [15] it was 101%; in test [16], 98.1%; in [17], 118%; in test [18], 98.3%.

`COc1ccc(-c2nc(SCC(C)C)nc(Nc3ccc([N+](=O)[O-])cc3)c2C#N)cc1`: the growth in test [1] was 54.4%; in test [2], 93.9%; in test [3], 93.4%; in [4], 106%; in [5] it was 37.5%; in [6], 99.2%. Moreover, the growth was 94.3% in test [7]; 81.5% in test [8]; 90.4% in test [9]; 101% in test [10]; 92.6% in test [11]; 104% in test [12]. The growth was 101% in [13]; 84.8% in test [14]; 90.2% in test [15]; 60.1% in test [16]; 107% in test [17]; 99.9% in test [18].

Take `COc1cc(N)c2nccc(C)c2c1OC`: the growth in test [1] is 55.5%; in test [2], 144%; in test [3] it was 96.4%; in test [4], 107%; in [5], 94.4%; in test [6], 108%. For the same compound, the growth in test [7] is 385%; in [8], 111%; in test [9], 104%; in test [10], 131%; in test [11] it was 108%; in test [12], 83.3%. Also, the growth in test [13] was 110%; in [14], 94.1%; in test [15], 113%; in test [16], 102%; in test [17], 149%; in [18], 101%.

For `COc1ccc(/C=C2\SC(=O)N(Cc3cc(=O)oc4ccc(OC)cc34)C2=O)cc1`, the growth in test [1] is 69.6%; in test [2], 64.1%; in test [3], 95.4%; in test [4], 100%; in [5], 63.6%; in test [6], 96.6%. Also, the growth in test [7] was 98.1%; in test [8] it was 84.6%; in test [9] it was 103%; in test [10] it was 95.7%; in test [11] it was 63.1%; in [12], 77.4%. Moreover, the growth is 100% in test [13]; 106% in test [14]; 82.5% in test [15]; 82.8% in test [16]; 95.4% in test [17]; 88.9% in test [18].

With `Nc1nc2c(c3cnccc13)C(c1cccc(Cl)c1)Cc1cnccc1-2` (centres undefined), the growth in test [1] was 19.5%; in [2], 8.24% (active); in [3] it was 29.3%; in test [4], 40.4%; in test [5], 32.1%; in test [6] it was 32%. For the same compound, the growth in test [7] is 35.9%; in test [8], 10.1%; in test [9], 38.9%; in [10], 6.79% (active); in test [11], 47.9%; in test [12], -12% (active). The growth was -22.9% (active) in [13]; 24.2% in test [14]; 11.1% in [15]; 6.83% (active) in [16]; 41.7% in test [17]; 13.7% in test [18].

Turning to `O=C(/C=C/c1ccc(Br)cc1)c1ccccc1`, the growth was 4.53% (active) in [1]; 1.56% (active) in test [2]; 91.9% in test [3]; 113% in test [4]; 96.3% in [5]; 111% in test [6]. Further, the growth in test [7] was 87.3%; in test [8], 93.3%; in [9], 100%; in [10] it was 99.5%; in [11], 74.8%; in [12], 95.8%. In addition, the growth was 87.6% in test [13]; 65.6% in [14]; 8.28% (active) in test [15]; 61.6% in test [16]; 99.4% in [17]; 39.6% in test [18].

`C[C@@H](c1ccc2c(c1)[nH]c1ccc(Cl)cc12)c1nc2ccc(Cl)cc2[nH]1`: the growth in test [1] is 43.2%; in [2], 8.76% (active); in test [3] it was 94%; in test [4] it was 75.2%; in [5], 74.2%; in test [6], 96.3%. The growth was 57.6% in test [7]; 72% in test [8]; 107% in [9]; 88.1% in [10]; 19.1% in test [11]; 68.2% in [12]. Also, the growth in [13] was 106%; in test [14], 98.7%; in [15] it was 13.8%; in test [16] it was 79.7%; in [17], 92%; in test [18], 81.9%.

Regarding `COc1cc(Cn2ccc3c2-c2oncc2CC3)cc(OC)c1`, the growth in test [1] was 24.1%; in test [2], 35.2%; in test [3], 49%; in test [4], 57%; in [5], 61.7%; in test [6] it was 24.6%. Further, the growth was 26.2% in test [7]; 4.85% (active) in test [8]; 32.4% in test [9]; -13.9% (active) in test [10]; 32.2% in test [11]; 32.9% in [12]. The growth in test [13] is -37% (active); in test [14], 18%; in test [15], 6.18% (active); in test [16], 14.7%; in [17], 61.6%; in test [18], 24.5%.
